Structures are written as SMILES. Results filed as inconclusive are left out. The source made the active and inactive calls. Calls come from the whole dose curve; as a rule, active = well fitted cell-killing curve with a large enough effect in the repeat runs; inconclusive = weak or mixed curves; inactive = flat fitted curve, though single readings scatter. Where a SMILES comes first, the peptide text is derived from it.
% is set by controls: 0 for no effect and ±100 for the full control effect.

This test is described as follows: qHTS RealTime-Glo MT Cell Viability Assay in HepG2 cells - 8 hour (AID 1224873). Note: nearly all actives have a fitted effect of over 55% in size. As to conditions: RealTime-Glo luminescence; series mostly up to 76.8 µM. An excerpt:
National Center for Advancing Translational Sciences [NCATS]
NIH Chemical Genomics Center [NCGC]
U.S. Environmental Protection Agency [EPA]
National Institutes of Environmental Health Sciences [NIEHS]
National Toxicology Program [NTP]
U.S. Food and Drug Administration [FDA]
Measure of cell viability is critical in the cell-base assay. Analysis of cell viability is necessary for the characterization of cell responses to cytotoxic drugs and environmental stress. A RealTime-Glo MT Cell Viability Assay to monitor cell viability in real time of continues cell culture during 40 hours of compound treatment was used to screen Tox21 10K library compounds in HepG2 cells. The RealTime-Glo MT Cell Viability Assay is a nonlytic, homogeneous, bioluminescent method to measure cell viability in real time using a simple, plate-based method. The assay involves adding NanoLuc luciferase and a cell-permeant prosubstrate to cells in culture. Viable cells reduce the proprietary prosubstrate to generate a substrate for NanoLuc luciferase. This substrate diffuses from cells into the surrounding culture medium, where it is rapidly used by the NanoLuc Enzyme to produce a luminescent signal. The signal correlates with the number of viable cells, making the assay well suited for cytotoxicity studies.
Tox21 Assay Protocol Summary:
The mixture of HepG2 cell suspension and reagents were dispensed at 600cells/6 ul/well in 1536-well tissue culture treated black solid bottom plates using a Multidrop dispenser. After the assay plates were incubated at a 37 C/5% CO2 incubator for 5 hours, 23 nL of compounds dissolved in DMSO, positive and negative controls was transferred to the assay plate by a pintool work station. The plates were incubated at 37 C for 40 hours. The luminescence intensity were measured at 0h, 8h, 16h, 24h, 32h and 40h time points using ViewLux plate reader during compound treatment.
As to `c1ccc2c(CC3=NCCN3)cccc2c1`, the molecule was called inactive.

Turning to `CC(S)C(C)S` (stereo not given), the call was inactive.

As to `O=C1c2ccccc2C(=O)c2cc(Cl)ccc21`, the viability change, negative = cytotoxic was 0.0863% [at 6.97 µM] (inactive).

For `O=C(CCCl)NCCc1ccccc1`, the molecule was classed as inactive.

Turning to `CCCCC1CCC(O)CC1` (stereo not given), the molecule was called inactive.

In the case of `CC1CCc2c(N3CCC(O)CC3)c(F)cc3c(=O)c(C(=O)O)cn1c23` (stereo not given), the outcome was inactive.

As to `CCCSSCCC`, the outcome was inactive.

`CCCCCC(C)O` (stereo not given): the molecule was classed as inactive.

For `CCOc1ccccc1OCC1CNCCO1` (stereo not given), the molecule was classed as inactive.

Regarding `CC(=O)C1C(=O)C=C(C)OC1=O` (stereo not given), the result was inactive.

As for `CC(C)OC(=O)CCC(=O)OC(C)C`, the call was inactive.

Consider `O=C(O)CSCC(=O)NC1CCSC1=O` (stereo not given), for which the molecule was classed as inactive.

In the case of `CC(=O)CCc1ccc(OC(C)=O)cc1`, the molecule was called inactive.

For the molecule `C[C@H]1[C@@H](c2ccccc2)NC(=O)N1C`, the outcome was inactive.

On to `CO[Si](CCCn1c(=O)n(CCC[Si](OC)(OC)OC)c(=O)n(CCC[Si](OC)(OC)OC)c1=O)(OC)OC`, for which the molecule was called inactive.

Take `COCCc1ccccn1`: the result was inactive.

Take `CC(=O)Nc1ccc(OC(=O)c2ccccc2OC(C)=O)cc1`: the call was inactive.

On to `C=CCCCCCCCCC(=O)OCCCC`, for which the outcome was inactive.

For `O=S(=O)(O)c1ccc2c(N=Nc3ccc(S(=O)(=O)O)c4ccccc34)c(O)c(S(=O)(=O)O)cc2c1`, the viability change, negative = cytotoxic is 0.329% [at 6.97 µM] (inactive).

`C=C(C)c1cccc(C(C)(C)N=C=O)c1`: the call was inactive.

With `CC(CO)(CO)CO`, the molecule was classed as inactive.

In the case of `O=[N+]([O-])c1c(Cl)cc(Cl)cc1Cl`, the call was inactive.

For the molecule `C=CCOC(=O)CCCCCC`, the molecule was called inactive.

For `CCCCCCCCCCCCCCCCCCOCCO`, the viability change, negative = cytotoxic was -3.15% [at 15.8 µM] (inactive).

Regarding `CN1C[C@@H]2C[C@H]1CN2c1cc2c(cc1F)c(=O)c(C(=O)O)cn2C1CC1`, the viability change, negative = cytotoxic is 8.97% [at 15.8 µM] (inactive).

Regarding `CCC(C)OC(C)CC` (stereo not given), the outcome was inactive.

In the case of `O=C1CCC(=O)N1Cl`, the molecule was classed as inactive.

Regarding `OCCN1CCOCC1`, the outcome was inactive.

With `CCO`, the result was inactive.

`CCOCCOCC`: the call was inactive.

Consider `CC(=O)O[C@H]1C[C@@H]2CC[C@@]1(C)C2(C)C`, for which the call was inactive.

For `COS(=O)(=O)O`, the call was inactive.

Regarding `C=CCSSCCC`, the result was inactive.

In the case of `CC1(C)[C@H]2CC[C@](C)(C2)[C@H]1O`, the result was inactive.

With `CCOC(=O)CC1(C)OCC(C)O1` (stereo not given), the molecule was called inactive.

On to `CC(=O)N[C@@H](CO)C(=O)N[C@@H](CC(=O)O)C(=O)N[C@@H](CCCCN)C(=O)N1CCC[C@H]1C(=O)O` (Ac-SDKP-OH), for which the molecule was called inactive.

In the case of `OCC(O)CN1CCN(c2ccccc2)CC1` (stereo not given), the result was inactive.

In the case of `CC(C)CCOC(=O)c1ccccc1`, the call was inactive.

Consider `CC(=O)O[C@@H]1CC2CCC1(C)C2(C)C` (stereo not given in full), for which the call was inactive.

As for `Cc1c(N)cccc1Cl`, the molecule was classed as inactive.

The values are drawn from PubChem BioAssay (Tox21).
